Reference: publication PMC4336329 (PLoS ONE, 2015)
Out of some 310,000 compounds screened, about 14,000 (4.5%) showed an effect of 50% or more. Effects have a minus sign here. The sample holds strong results, similar compounds and a random draw of the others, so the mix is not that of the screen.

Target: human ether-à-go-go-related gene (hERG) potassium channel (human, UniProt Q12809)
Experiment: primary screen, population patch clamp on CHO cells stably expressing hERG; higher = less effect of the substance
Method: Briefly, Chinese hamster ovary (CHO) cells stably expressing the hERG channel were dislodged from tissue culture flasks and dispensed into PPC plates. […] During the recording, background leak currents were estimated by a 100 ms step to -80 mV from an initial holding potential of -70 mV and subtracted from the subsequent current measurement. The campaign was conducted in two phases using slight differences in recording protocol. In the first phase, the initial voltage pulse used a 100 ms step to -30 mV from a holding potential of -70 mV, a 2 s conditioning step to +25 mV, and a 2 s test step to -30 mV. During the second phase of the screen, the potential during the conditioning step was raised to +45 mV. In both phases of the campaign, a secondary voltage pulse was applied using the same parameters as the second phase initial pulse. The initial and secondary pulses were applied in the absence of compound, and upon application of 1 μM and 10 μM test concentrations. […]
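Note: peak tail current of the secondary pulse compared with the same well before compound.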

human ether-à-go-go-related gene (hERG) potassium channel, sequence (Q12809 whole entry, looked up): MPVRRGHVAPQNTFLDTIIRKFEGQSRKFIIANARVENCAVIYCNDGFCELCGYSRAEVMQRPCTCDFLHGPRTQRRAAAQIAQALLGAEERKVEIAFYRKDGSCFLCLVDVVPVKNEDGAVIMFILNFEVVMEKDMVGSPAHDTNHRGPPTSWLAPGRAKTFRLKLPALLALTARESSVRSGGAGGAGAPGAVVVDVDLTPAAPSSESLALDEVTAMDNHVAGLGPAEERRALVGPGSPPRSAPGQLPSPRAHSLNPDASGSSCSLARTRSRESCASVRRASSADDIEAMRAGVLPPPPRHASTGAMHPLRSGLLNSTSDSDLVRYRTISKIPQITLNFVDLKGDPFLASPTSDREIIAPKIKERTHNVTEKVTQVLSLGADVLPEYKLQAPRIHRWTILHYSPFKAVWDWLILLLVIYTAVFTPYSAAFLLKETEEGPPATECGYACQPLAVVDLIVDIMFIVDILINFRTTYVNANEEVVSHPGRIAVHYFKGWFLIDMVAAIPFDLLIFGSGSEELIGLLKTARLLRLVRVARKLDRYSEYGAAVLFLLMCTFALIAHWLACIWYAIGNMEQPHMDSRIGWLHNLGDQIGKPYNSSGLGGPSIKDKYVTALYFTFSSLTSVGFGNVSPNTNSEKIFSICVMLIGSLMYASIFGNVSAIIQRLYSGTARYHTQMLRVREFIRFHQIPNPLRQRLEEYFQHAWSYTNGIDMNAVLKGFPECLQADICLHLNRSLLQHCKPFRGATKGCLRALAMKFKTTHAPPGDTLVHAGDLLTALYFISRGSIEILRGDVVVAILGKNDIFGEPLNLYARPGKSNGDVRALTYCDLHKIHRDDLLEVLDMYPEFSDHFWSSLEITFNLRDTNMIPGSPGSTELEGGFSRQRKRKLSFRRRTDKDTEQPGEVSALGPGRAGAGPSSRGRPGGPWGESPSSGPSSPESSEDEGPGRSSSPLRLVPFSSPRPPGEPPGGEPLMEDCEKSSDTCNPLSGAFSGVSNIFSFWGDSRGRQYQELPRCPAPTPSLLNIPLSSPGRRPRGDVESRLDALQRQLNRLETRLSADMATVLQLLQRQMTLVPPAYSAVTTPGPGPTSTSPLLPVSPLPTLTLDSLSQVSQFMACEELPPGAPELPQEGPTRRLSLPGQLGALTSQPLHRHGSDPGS

SMILES	hERG current change (%, negative = inhibition) at 10uM
COc1ccc(-c2ccc(C(=O)C3CC3)cc2)cc1	14.7%
COc1ccc(OC)c(S(=O)(=O)N2CCC(c3nc4ccccc4[nH]3)CC2)c1	-55.7%
O=C(Nc1ccc(F)cc1F)C1CCCN1S(=O)(=O)c1ccc(-c2ccc(=O)[nH]n2)s1 (centres unmarked)	-33.5%
CCOC(=O)c1[nH]c2ccc(Br)cc2c1NC(=O)CCN1CCOCC1	2.43%
CCOC(=O)N1CCC(Nc2c(-c3ccccc3)c(=O)c2=O)CC1	-23.2%
Cc1nc2cc(C(F)(F)F)ccc2n1C1CCN(Cc2nnnn2Cc2cccs2)CC1	-36.6%
O=C(CC(Nc1cccc(Cl)c1Cl)C(=O)OCC(=O)c1cccs1)c1ccccc1 (centres unmarked)	-5.59%
Cc1cccc(OCC(O)CN2CCN(C3CCCCC3)CC2)c1.Cl (centres unmarked)	-50.3%
O=C(Nc1ccncc1)c1cc(S(=O)(=O)N2CCOCC2)ccc1Cl	-46.6%
COc1ccc(S(=O)(=O)N=C2C=C(C)C(=O)C(C)=C2)cc1	-8.48%
CN(C)c1ccc(N=C/C=C2\N(C)c3ccccc3C2(C)C)cc1	-82.8%
CC(=O)c1ccc(N2CCN(S(=O)(=O)c3ccc4c(c3)NC(=O)CC(=O)N4)CC2)cc1	13.4%
O=C(CCCc1ccccc1)c1ccc2c(c1)OCCO2	-5.25%
CC1(C)CC(=O)C=C(N2CCOCC2)C1	15.6%
O=C(c1ccc(COc2ccc3c(c2)CCC3)o1)N1CCN(c2ccccc2)CC1	15.5%
CC1CN(c2ccc([N+](=O)[O-])cc2C#N)CC(C)O1 (centres unmarked)	-48.6%
CC(=O)Nc1c([N+](=O)[O-])cc(C)c(Cl)c1[N+](=O)[O-]	6.22%
CCOC(CNc1cc(C)nc2c(-c3ccccc3OC)c(C)nn12)OCC	8.64%
Cc1cc(N2CCN(C)CC2)nc2ccc(NC(=O)CCC(=O)NCc3ccco3)cc12	7.05%
COc1cccc(-c2nn(Cc3ccccc3)cc2CO)c1	8.47%

SMILES	hERG current change (%, negative = inhibition) at 10uM
CCCCCn1c(CCNC(=O)CCC)nc2ccccc21	-57.2%
Cn1nccc1C(=O)N/N=C/c1cccnc1	-14.8%
O=C(CNC(=O)c1ccc(Br)o1)NNC(=O)c1ccc(Br)cc1	-35.6%
CC(=O)N1CCN(c2ccc(NC(=O)c3cccc(Cl)c3Cl)cc2)CC1	-8.8%
NS(=O)(=O)c1ccc(CCNC(=O)c2cc(-c3ccco3)nc3ccccc23)cc1	-58.3%
CN(C)S(=O)(=O)N1CCN(c2ccc([N+](=O)[O-])cc2)CC1	-76.7%
CCN(CC)c1ccc(/C=N/Nc2nc(C)cc(C)n2)c(O)c1	-7.99%
c1ccc(CN2CCN(Cc3ccc4c(c3)OCCO4)CC2)cc1	-10.6%
O=C(NCc1ccc2c(c1)OCO2)c1ccc(CN2CCOCC2)cc1	15.3%
CCC(O)(CC)C(=O)NN(C(=O)CCl)c1ccccc1	8.94%
C#Cc1ccc([C@@H]2C=C(C(=O)NC3CC3)O[C@H](OCC)[C@H]2CCCO)cc1	-35.2%
COc1ccc(-c2c(C)nc(N)nc2-c2ccc(OCc3ccc(C)cc3)cc2O)cc1OC	4.25%
COCC(=O)N(CCc1ccc(OC)cc1)Cc1nc2ccccc2c(=O)[nH]1	-2.83%
CCOc1ccc2nc(NC(=O)C3CCN(C(=O)c4ccco4)CC3)sc2c1	10.1%
Cc1cc(C(=O)NCc2cccc(Cl)c2)c2ccccc2n1	15.8%
CCCCC1=CC2=CC(=O)C(C)(OC(=O)CC)C(=O)C2=CN1Cc1ccco1 (centres unmarked)	-32%
Cc1ccccc1C(=O)NC(=S)Nc1ccccc1C(=O)O	15.5%
CCCCn1c(SCC(=O)NCc2ccccc2)nc2ccc(N3CCOCC3)cc2c1=O	-13.9%
CCC(C)(C)n1nnnc1C(c1ccc2ncccc2c1)N1CCN(c2ccc(O)cc2)CC1 (centres unmarked)	-31.7%
NC(C(=O)O)c1cc(=O)[nH]o1 (centres unmarked)	13.4%

SMILES	hERG current change (%, negative = inhibition) at 10uM
CCN1CCN(C(=O)c2ccccc2N(Cc2ccccc2)S(=O)(=O)c2ccc(C)cc2)CC1	-53.2%
O=C(CSc1nc2ccccc2s1)N1CCN(C(=O)c2ccco2)CC1	-41.3%
COc1ccc(CCNC(=O)c2ccccc2C(=O)NCCc2ccc(OC)cc2)cc1	-12%
CN(C)S(=O)(=O)c1cccc(NC(=O)C2Cc3ccccc3CN2C(=O)c2ccccc2)c1 (centres unmarked)	4.2%
C=CCNC(=O)c1ccccc1NC(=O)C1CCN(S(=O)(=O)c2ccc(SC)cc2)CC1	-70%
COc1cc(SC)ccc1C(=O)N1CCN(c2ccc(O)cc2)CC1	-34.2%
O=C(CN1CCN(S(=O)(=O)c2ccccc2)CC1)Nc1ccc([N+](=O)[O-])cc1	-73.4%
CCCCC(=O)Nc1ccc2c(c1)C(=O)NC2=O	2.21%
O=C(NCc1ccccc1)c1ccc[n+]([O-])c1	30.8%
CN1CCN(c2ccc(NC(=O)c3ccc(-c4ccc(Br)cc4)o3)cc2)CC1	0.645%
COc1ccc(OCC(N)=O)cc1	8.9%
COc1cccc(OC)c1C(=O)N1CCN(Cc2ccccc2C)CC1	-0.823%
O=Cc1cn(Cc2ccc(Br)cc2)c2ccccc12	15%
CC1(C)NC(=O)N(CC(=O)N2CCN(c3cccc(C(F)(F)F)c3)CC2)C1=O	6.26%
O=C(Nc1ccc(C(=O)N2CCN(c3ccccc3F)CC2)cc1)C1=CSCCO1	-50.3%
CCOc1ccc(/C=C2\SC(=S)N(CCCC(=O)NCCCN3CCOCC3)C2=O)cc1	-4.5%
Cc1cc2nc(CO)[nH]c2cc1C	14.9%
c1ccc(-c2ncc3ccccn23)cc1	-3.24%
O=C(CCN1C(=O)[C@@H]2Cc3ccccc3CN2C1=O)Nc1cccc(F)c1	-13.8%
